In PubChem BioAssay AID463173 (ICCB-Longwood Screening Facility, Harvard Medical School, 2010):
The whole screen tested about 52,000 compounds, of which about 4,300 (8.3%) were called active. Only a selection was taken, and actives are over-represented in it overall. A number with no mark means an inactive call. Rule as the data show it: active = survival mostly below about 52% (no sharp cut-off); inactive = mostly above about 56%.

tested on: DeltatarO mutant; assay: growth inhibition of S. aureus wild type versus tarO mutant, primary screen, teichoic acid synthesis inhibitors, RN4220, OD600 (AID 463173); details: OD600, 18 h, active compounds read low, screened at 18.75 µg/mL (by protocol)

SMILES | survival
COc1ccc(N2CC(NC(=O)c3c(F)cccc3Cl)CC2=O)cc1OC (stereo unspecified) | 95%
COc1ccc(NC(=O)c2cc3c(=O)n(Cc4cccnc4)ccc3nc2C)c(OC)c1 | 83%
CCOC(=O)c1c(-c2ccccc2)oc2ccc(NS(=O)(=O)c3ccc(C)cc3)cc12 | 83%
COc1ccccc1NC(=O)c1cccc(S(=O)(=O)N2CCCCCC2)c1 | 40% (active)
Cc1cc(C)cc(-n2ccn(Cc3ccc(F)cc3)c(=O)c2=O)c1 | 71%
CCOC(=O)c1cccc(NC(=O)c2ccc3c(Cl)c4c(nc3c2)CCC4)c1 | 41% (active)
CCOCCc1nn2c(=O)cc(COC(=O)c3ccccc3NC(=O)CC(C)C)nc2s1 | 89%
Fc1ccc(-c2ccc(CNCCSc3nnnn3-c3ccccc3)o2)cc1 | 28% (active)
CCOc1ccc(C(=O)c2cn(CC(=O)Nc3ccc(OC)cc3)c3cc4c(cc3c2=O)OCO4)cc1 | 69%
CCc1c(CN2CCN(c3ccccc3F)CC2)csc1C | 32% (active)
CN(Cc1ccccc1)c1ccc(-c2nc(-c3ccccc3)no2)cc1[N+](=O)[O-] | 69%
CCN(CC)CCNC(=O)Cn1ncc2c([nH]c3ccccc32)c1=O | 89%
CCN(c1ccc(Cl)cc1)S(=O)(=O)c1nnc(NC(=O)c2ccccc2C)s1 | 8% (active)
Cc1ccc(Nc2c(-c3ccccn3)nc3ccc(Br)cn23)cc1 | 72%
Cc1ccc(C(=O)c2cn(Cc3cccc(Cl)c3)c3nc(C)ccc3c2=O)cc1 | 60% (active)
Cc1ccc(C)c(Nc2cc(C(=O)NC3CCCC3)c3ccccc3n2)c1 | 87%
CC(C)COc1ccc(-c2nnn(CC(=O)N3C(C)CCCC3C)n2)cc1 (stereo unspecified) | 69% (active)
COc1ccc(CC(=O)N2CCc3cc(OC)c(OC)cc3C2COc2ccc(F)cc2)cc1 (stereo unspecified) | 67%
CCOc1ccccc1NC(=O)C(C)N(c1ccccc1)S(C)(=O)=O (stereo unspecified) | 91%

SMILES | survival
COc1cccc(OCc2nc3ccccc3n2Cc2ccccc2C)c1 | 75%
Cc1ccc(C2=Nc3ccccc3N(CC(=O)NCc3ccc(Cl)cc3)C(=O)C2)cc1C | 55%
COc1cccc(N2CCN(c3nc4ccc(C(=O)c5ccccc5)cc4n4c(C)nnc34)CC2)c1 | 102%
Cc1ccc(NC(=O)N2CCN(c3cc(-c4noc(C)n4)ccc3C)CC2)c(C)c1 | 88%
Cc1c(C(=O)NCc2cccc(Br)c2)oc2ccc3c(c12)C(=O)CC(C)(C)O3 | 61%
CC(C)(C)c1ccc(S(=O)(=O)Nc2ccc(O)c(Sc3nc4ccccc4s3)c2)cc1 | -4% (active)
Cc1ccc(NC(=O)CCNS(=O)(=O)c2ccc3c(c2)CCN3C(=O)C2CC2)c(Cl)c1 | 83%
COc1ccccc1NC(=O)CCCOc1cc(=O)n(C)c2ccccc12 | 114%
COc1ccccc1NC(=O)CSc1nnc2c(n1)[nH]c1ccccc12 | 77%
COc1cc(C2c3c(-c4cc(C)ccc4O)n[nH]c3C(=O)N2Cc2ccco2)cc(OC)c1OC (stereo unspecified) | 66%
Cc1ccccc1Nc1c(-c2ccc(N3CCOCC3)cc2)nc2ncccn12 | 83%
O=C(NCCCN=C1NS(=O)(=O)c2ccccc21)c1ccncc1 | 85%
Cc1cccc(C)c1NC(=O)CCCn1c(=O)c2cccn2c2ccccc21 | 55%
CCOc1ccc(/C=C/c2nc(C#N)c(N(C)C)o2)cc1 | 102%
CC(C)N1CC2=C(OC(N)=C(C#N)C2c2cccnc2)/C(=C/c2cccnc2)C1 (stereo unspecified) | 85%
Cc1cccc(C)c1NC(=O)CN1C(=O)c2ccccc2Sc2ncccc21 | 88%
CCCS(=O)(=O)c1c(Nc2ccccc2C)sc(C(=O)c2ccccc2)c1N | 28% (active)
COc1ccc(-c2nc3ccccc3s2)cc1NC(=O)c1ccc(F)cc1 | 137%
CCOc1ccccc1NC(=O)c1c(NC(=O)c2ccccc2)sc2c1CCCC2 | 58%

SMILES | survival
Cn1cnnc1SCC(=O)O | 85%
COc1cccc(C2=NN(C(C)=O)C(c3cn(-c4ccccc4)nc3-c3cccs3)C2)c1 (stereo unspecified) | 170%
CCC(=O)N1CCc2cc(CNS(=O)(=O)c3ccc(NC(=O)CC(C)C)cc3)ccc21 | 86%
COc1ccc(NC(=O)c2c(NCc3ccc(C)o3)sc3c2CCC(C)C3)c(OC)c1 (stereo unspecified) | 82%
C/C(=N\NC(N)=O)C1CC(Cc2ccccc2)C(=O)O1 (stereo unspecified) | 57%
CC(=O)Nc1ccc(S(=O)(=O)NCc2ccc3c(c2)CCN3C(C)=O)cc1 | 89%
COc1ccccc1CNC(=O)c1cccn1-c1nnc(N2CCCC2)s1 | 92%
c1ccc(CSc2nc3ncccc3[nH]2)cc1 | 93%
Cc1cc(F)ccc1Nc1nc2ccc(Cl)cc2n2cnnc12 | 90%
N#CC1=C2SCN(C3CCCCC3)CN2C(=O)CC1c1ccc(Cl)cc1 (stereo unspecified) | 91%
CC(C)(C)C1CCc2c(sc(NC(=O)c3ccncc3)c2C(=O)Nc2ccccc2Cl)C1 (stereo unspecified) | 71%
Cc1ccc(-n2nc3ccc(NC(=O)COc4ccccc4C)cc3n2)cc1 | 72%
CCc1ccc(CNC(=O)CCCN2C(=O)CCn3nc(-c4cccn4C)cc32)cc1 | 72%
O=C(COCc1cc(-c2ccc(F)cc2)on1)Nc1cccc(Cl)c1Cl | 46% (active)
COc1cc(CNCCSc2nnnn2C)ccc1OCc1ccc(Cl)cc1Cl | 30% (active)
CCCSCCCNC(=O)CN1C(=O)COc2ccc(S(=O)(=O)N3CCCCCC3)cc21 | 62% (active)
O=C(CN1C(=O)C2CCCCN2c2ccc(C(=O)N3CCCC3)cc21)NCc1ccccc1F (stereo unspecified) | 99%
COc1ccc2cc(-c3nc(Cl)c4c5c(sc4n3)CCCC5)c(=O)oc2c1 | 76%
